Screens as filed in PubChem BioAssay.
Pf Dd2 growth – qHTS Primary assay for Inhibitors of Plasmodium falciparum Dd2 growth in vitro; P. falciparum Dd2 growth, SYBR Green, 72 h; Potency, µM (highest dose often 28.9 µM), for inactives: at the top dose activity, negative = inhibition, most hits filed as inhibitors; 120,000 tested, 4.3% active; active means well fitted inhibition curve with a large enough effect;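 further: plate controls were DMSO vehicle for no effect and reference drug for full effect; nearly all actives have a fitted effect of over 65% in size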
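Infected erythrocytes (Dd2, 0.3% parasitemia, 2.5% hematocrit final) are added to compound in RPMI-1640/Albumax II medium, grown 72 h at 37C in low oxygen, then lysed with saponin/Triton-X containing SYBR Green and read by fluorescence.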
* hit, by the source's call; i = inactive; [ ] = another dose, or the depositor's remark. Many of the other results were omitted from the sample, so hits are more common in it than they were. Potency means the concentration at half of the fitted maximal effect.

SMILES | Pf Dd2 growth
CCN1C(=O)CCN(C(=O)c2ccoc2)CC12CCOCC2 | -16.1%
COc1cccc(-c2nc(SCC(=O)Nc3ccc4c(c3)OCCO4)c(-c3ccccc3)[nH]2)c1 | -27.9%
COc1cc(C2CC(=O)N(Cc3cccc(F)c3)c3ccccc3S2)cc(OC)c1OC (configuration not stated) | 4.47µM*
Cc1ccc(C(=O)N2CCN(C3CCN(CCc4ccccc4)C3=O)CC2)cc1F (configuration not stated) | 10µM*
O=[S+]1([O-])NC2(CCN(Cc3cccnc3)CC2)CNc2ccccc21 | i
CC1(C(=O)O)CCCCC(=O)N1 (configuration not stated) | -7.3%
O=C(Cc1ccsc1)N1CCC2(CC1)CN(c1ccncn1)CC2CO (configuration not stated) | -15.4%
CCOc1ccc(NC(=O)c2cn(C)c(=O)c3cc(OC)c(OC)cc23)cc1 | 21.2%
COc1cccc(-c2nc(SCC(=O)Nc3ccc4c(c3)OCO4)c(-c3ccccc3)[nH]2)c1 | -22.0%
CCN(C(=O)CSc1nc2ncccc2[nH]1)c1ccc(C(C)C)cc1 | -23.6%
Cc1ccc(CCNC(=O)C(C)n2nc(C)c3c(C)n(-c4ccc(C)cc4)nc3c2=O)cc1 (configuration not stated) | i
CCc1nc2ccc(C(=O)N3CCN(c4ccccc4)CC3)cc2nc1CC | 6.31µM*
O=C([C@@H]1C[C@H](Oc2cccnc2)CN1S(=O)(=O)c1cccnc1)N1CCCC1 | 10.7%
COc1ccc(/C=C/c2ccc3c(c2)C(=O)N2C[C@@H](NC(=O)c4cccn4C)C[C@H]2C(=O)N3)cc1 | -4.3%
O=[S+]1([O-])NCC2(CCN(Cc3ccc(F)cc3)CC2)Nc2ccccc21 | 8.91µM*
COc1ccc(OC)c(CCNC(=O)c2ccc3c(c2)N(Cc2ccccc2)CCS3)c1 | -20.7%
CCn1ccc(C(=O)NCC2Cn3cccc3C(=O)N2CC(C)C)n1 (configuration not stated) | -18.6%
CC1CCCN(CCCNC(=O)c2ccc3c(c2)N(Cc2ccc(Cl)cc2)C(=O)c2ccccc2S3(=O)=O)C1 (configuration not stated) | i
Cc1ccsc1C(=O)N1CCC2(CC1)NCc1ccccc1-n1ccnc12 | i[5.79 µM]
O=C(O)C[C@@H]1CCN(C(=O)Nc2ccc(OC(F)(F)F)cc2)C[C@@H]1CCN1CCOCC1 | 0.5%
CCCCc1ncc(CN2CCCC(C(=O)Nc3ccccc3-c3ccc(OC)cc3)C2)[nH]1 (configuration not stated) | 8.91µM*
O=C(c1cccnc1)N1CCn2cc(C(=O)N3CCOCC3)nc2C1 | 0.2%
COC[C@@H]1CN(S(C)(=O)=O)C[C@H]1c1ccncc1 | i
O=C(c1ccc(F)cc1)N1CC(Oc2cccc(-c3nc(-c4ccccc4)no3)c2)C1 | 0.6%[5.79 µM]
COc1ccc([C@H]2C[C@@H](O)[C@@H](O)[C@@H]2NCc2cn(C)c3ccccc23)cc1 | 8.91µM*
SMILES | Pf Dd2 growth
COc1ccc(-n2cnc3cccnc32)cc1OC | -6.3%[44.1 µM]
COCCC1(NC(=O)C(C)c2ccccc2)CCN(S(C)(=O)=O)CC1 (configuration not stated) | -3.5%
CNC(=O)[C@@H]1CN(C(=O)c2ncoc2-c2cccc(C)c2)C[C@H]1CO | 12.0%
CC(C)NC(=O)N1CC2ON=C(C(=O)NCc3cccnc3)C2C1 (configuration not stated) | -3.3%
CCOc1ccc(NC(=O)C2CCN(S(=O)(=O)c3c(C)noc3/C=C/c3c(C)cc(C)cc3C)CC2)cc1 | 63.4%
COc1ccc(Cl)cc1-c1ccc2c(c1)C(=O)N1C[C@H](O)C[C@H]1C(=O)N2 | -4.6%[44.1 µM]
O=C(Nc1cccc(Cl)c1)c1ccc(N2CC3CC(C2)[C@H]2CCCC(=O)N2C3)nc1 (some centres not stated) | -21.7%
Cc1ccc(C)c(N2CCN(S(=O)(=O)c3ccc4c(c3)CCCN4C(=O)C3CCC3)CC2)c1 | 5.9%
Cc1cc(=O)n(CC(=O)Nc2ccc(C)c(Cl)c2)c(N2CCC(C)CC2)n1 | -22.0%
COc1ccc(-c2cc(C(=O)NCc3ccc(C)cc3)c3cc(C(C)C)ccc3n2)cc1 | 26.8%
O=C(CCc1c[nH]c2ccccc12)Nc1cccc(-c2nnc3n2CCCC3)c1 | 3.16µM*
COCCCNC(=O)N1CC(c2nc(CCOCC3CCOCC3)no2)C1 | 12.0%
CCN1CCN(c2cc(C)c3cc(NC(=O)c4cccc(C(F)(F)F)c4)ccc3n2)CC1 | 5.62µM*
CCOC(=O)c1nc(Nc2ccccc2OC)c2ccccc2n1 | 39.0%
CNC(=O)N1C[C@@H](CN(C)C)[C@H](NS(=O)(=O)c2ccc3c(c2)CCC3)C1 | 20.7%
COc1ccc(CNC(=O)CCc2nc3cccnc3n2Cc2ccc(OC)cc2)cc1 | -3.7%
CCCCOc1ccc(C(=O)N2CCC(Cc3nc(-c4cnccn4)no3)CC2)cc1 | -13.0%
CC1=C[C@@H](CNC(=O)CC(C)(C)CC(=O)O)[C@H](C(C)C)C[C@H]1Cc1nc2ccc(C)cc2[nH]1 | 8.91µM*
COc1cccc(CC(=O)N2CCC3(CC2)CC(N(C2CC2)S(C)(=O)=O)CCO3)c1 (configuration not stated) | i
O=C(c1c[nH]c2ccccc12)N1CCC2(CC1)CN(c1ccncn1)CC2CO (configuration not stated) | 5.62µM*
COc1ccc(NC(=O)C2CCN(C(=O)c3ncn4c3COC(c3ccccc3)C4)CC2)cc1OC (configuration not stated) | i
CCCn1c(C)cnc1CC1CCCN(S(=O)(=O)c2cc(OC)ccc2OC)C1 (configuration not stated) | 1.26µM*
Cc1nn(C)cc1C(C)NC(=O)CN1CCCc2nc(-c3ccccc3)ncc2C1=O (configuration not stated) | -17.4%
C#CCNC(=O)c1nc(-c2cccnc2)c2ccccn12 | i
Cc1cc(N)n(CC(=O)N2CC[C@@]3(O)CCN(S(C)(=O)=O)C[C@H]3C2)n1 | -6.4%
SMILES | Pf Dd2 growth
COc1cccc(OC)c1C(=O)Nc1nc2c(s1)CCc1ccccc1-2 | 20.9%
COc1cc(-c2ccnc3nc(CCc4ccccc4)nn23)cc(OC)c1OC | 11.2µM*
COc1ccc(Cn2c(C(=O)O)c(CNC3CCCC3)c3ccc(C)cc32)cc1 | 60.8%
COC(=O)[C@@H]1Cc2c([nH]c3ccccc23)[C@H]2C[C@@H](NC[C@H]3CCCO3)C[C@@H](c3ccccc3F)N21 | -8.6%
COc1cccc(-c2cn3c(n2)sc2cc(C(=O)NC4CCCCC4)ccc23)c1 | -11.9%
O=C(O)C1CCc2sc(C(=O)N3CCOCC3)cc2C1 (configuration not stated) | 11.9%
COc1nc2c(cc1CNC(=O)c1c(C)cccc1C)C(=O)N(C1CCCC1)C2 | -26.8%
Cc1ccc(CNC(=O)CSc2ccc(-c3sc(-c4ccccc4)nc3C)nn2)cc1 | -4.4%
COc1ccccc1C(=O)NC[C@@H]1C=C(C)[C@H](CC(=O)N2CCCC2)C[C@H]1C(C)C | 12.6µM*
Cc1c(-c2ccccc2)c(=O)oc2ccc(OC(=O)N3CCOCC3)cc12 | i
COc1cc2c(cc1OC)C(CC(=O)O)N(C(=O)Nc1cc(OC)c(OC)c(OC)c1)CC2 (configuration not stated) | i
CS(=O)(=O)c1ccc2c(c1)nc1n2[C@@H](CNC2CCCCC2)COC1 | -13.7%[44.1 µM]
COc1cc(OC)c(NC(=O)c2cn(C)c(=O)c3cc(OC)c(OC)cc23)cc1Cl | 14.9%
Cc1noc(C)c1CC(=O)NC1CCCc2c1[nH]c1c(Cl)cccc21 (configuration not stated) | 7.94µM*
O=C(CC1CCCCC1)N1CCC(c2noc(COc3ccc(F)cc3)n2)CC1 | -9.3%
